From PubChem BioAssay (NCATS) come the findings set out here.

Each structure is given as a SMILES string. Inconclusive results are not listed. Active and inactive are the calls of the source. Calls follow the shape of the dose curve; as a rule, active = well fitted inhibition curve with a large enough effect; inconclusive = small, poorly fitted or top-dose-only effect; inactive = flat fitted curve, though single readings scatter.
Potency is read from the fitted curve at half-maximal effect.

Sequence of Ubiquitin carboxyl-terminal hydrolase 2 (Homo sapiens) (O75604 whole entry, looked up): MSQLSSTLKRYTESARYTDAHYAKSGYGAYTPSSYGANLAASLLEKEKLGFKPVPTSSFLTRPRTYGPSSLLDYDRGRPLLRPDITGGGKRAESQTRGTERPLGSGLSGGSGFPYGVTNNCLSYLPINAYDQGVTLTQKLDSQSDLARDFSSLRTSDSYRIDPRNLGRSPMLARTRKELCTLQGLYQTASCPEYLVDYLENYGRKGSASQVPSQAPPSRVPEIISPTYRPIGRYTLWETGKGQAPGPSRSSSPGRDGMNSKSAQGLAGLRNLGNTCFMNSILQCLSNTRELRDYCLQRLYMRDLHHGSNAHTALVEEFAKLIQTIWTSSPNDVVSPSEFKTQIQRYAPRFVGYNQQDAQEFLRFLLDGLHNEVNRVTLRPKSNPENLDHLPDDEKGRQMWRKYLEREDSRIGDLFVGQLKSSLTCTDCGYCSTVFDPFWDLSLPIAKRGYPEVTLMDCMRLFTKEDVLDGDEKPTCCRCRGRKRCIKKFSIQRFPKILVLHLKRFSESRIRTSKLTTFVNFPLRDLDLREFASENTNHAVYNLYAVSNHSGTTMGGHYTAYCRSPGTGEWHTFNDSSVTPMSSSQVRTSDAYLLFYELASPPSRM

In this experiment the target is Ubiquitin carboxyl-terminal hydrolase 2 (Homo sapiens) (UniProt O75604). Kind of experiment: qHTS for Inhibitors of Ubiquitin-specific Protease USP2a Using CHOP2 as the Reporter: K484 Substrate (AID 652173).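 Also: cleavage of internally quenched K48 di-ubiquitin substrate measured as rising fluorescence over time; nearly all actives have a fitted effect of over 70% in size.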 The note with it: USP2 cleavage of DiUb K48 IQF substrate, fluorescence; series mostly up to 57.5 µM. The procedure, abridged:
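USP2 (dispensed at 5 nM) was pinned with compounds, then DiUb K48 internally quenched fluorescent substrate (dispensed at 100 nM) was added. The buffer was 20 mM Tris pH 8, 2 mM beta-mercaptoethanol and 0.05% CHAPS. Cleavage was read kinetically as rising fluorescence, Ex 525/Em 598.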
(In general: qHTS replaces the single test concentration by a dilution series.)
For the compound `Cc1ccc(S(=O)(=O)Nc2cnccc2C(=O)Nc2nc(-c3ccco3)cs2)cc1`, the Potency was 4.32 µM (active).

In the case of `O=C(Nc1ccc(C(=O)Nc2nccs2)cc1)c1ccc2ccccc2c1`, the Potency was 3.85 µM (active). Next, `Cc1ccc(-c2cc(C(=O)NCc3ccc(S(N)(=O)=O)cc3)c3ccccc3n2)cc1C`: 9.68 µM (active); `O=C(Nc1nc(-c2ccccc2)cs1)c1ccncc1NS(=O)(=O)c1ccc2ccccc2c1`: 1.37 µM (active); `Cc1ccc(-c2cc(C(=O)Nc3ccc(S(=O)(=O)Nc4ccccn4)cc3)c3ccccc3n2)cc1C`: 4.32 µM (active).

For `Cc1ccc(S(=O)(=O)Nc2ncccc2C(=O)Nc2nc(-c3ccccc3)cs2)cc1`, the Potency was 3.43 µM (active). For `Cc1ccc(-c2cc(C(=O)Nc3ccc(S(=O)(=O)Nc4cccnc4)cc3)c3ccccc3n2)cc1C`, the Potency was 6.85 µM (active). The value for `O=C(Nc1ccc(S(=O)(=O)Nc2nccs2)cc1)c1ccc2ccccc2c1` was 2.73 µM (active); that for `Cc1ccc(S(=O)(=O)Nc2ccccc2C(=O)Nc2cnc(-c3ccccc3)cn2)cc1` was 3.43 µM (active); that for `O=C(Nc1nc(-c2ccccc2)cs1)c1ccncc1NS(=O)(=O)c1ccc2c(c1)CCC2` was 1.93 µM (active). Next, `CNS(=O)(=O)c1ccc(NC(=O)c2cc(-c3ccc(C)c(C)c3)nc3ccccc23)cc1`: 4.85 µM (active).

Regarding `Cc1ccc(-c2cc(C(=O)Nc3cccnc3)c3ccccc3n2)cc1C`, the Potency is 19.3 µM (active). For the compound `Cc1ccc(-c2cc(C(=O)Nc3ccc(C(N)=O)cc3)c3ccccc3n2)cc1C`, the Potency was 21.7 µM (active).

On to `CCCCC1CCC(C(=O)Nc2ccc(S(=O)(=O)Nc3cc(C)on3)cc2)CC1` (configuration not stated), for which the Potency was 12.2 µM (active).

For the compound `Cc1ccc(S(=O)(=O)Nc2ccc(OC(F)(F)F)cc2C(=O)Nc2nc(-c3ccccc3)cs2)cc1`, the Potency is 2.43 µM (active).

Regarding `Cc1ccc(-c2cc(C(=O)Nc3ccc4ccccc4c3)c3ccccc3n2)cc1C`, the Potency was 19.3 µM (active).

On to `Cc1ccc(S(=O)(=O)Nc2cnccc2C(=O)Nc2nc(-c3ccccc3F)cs2)cc1`, for which the Potency is 2.17 µM (active).

For `Cc1ccc(-c2cc(C(=O)Nc3ccc4[nH]ccc4c3)c3ccccc3n2)cc1C`, the Potency is 8.63 µM (active). Turning to `Cc1ccc(-c2cc(C(=O)Nc3cccc(S(=O)(=O)Nc4nccs4)c3)c3ccccc3n2)cc1C`, the Potency was 3.06 µM (active). For `COc1ccc(-c2csc(NC(=O)c3ccncc3NS(=O)(=O)c3ccc(C)cc3)n2)cc1`, the Potency was 2.17 µM (active). The value for `Cc1ccc(S(=O)(=O)Nc2ccccc2C(=O)Nc2ncc(-c3ccccc3)o2)cc1` was 2.43 µM (active); that for `Cc1ccc(-c2cc(C(=O)Nc3ccc(C#N)cc3)c3ccccc3n2)cc1C` was 12.2 µM (active); that for `Cc1ccc(-c2cc(C(=O)Nc3ccc(S(=O)(=O)N(C)Cc4nccs4)cc3)c3ccccc3n2)cc1C` was 3.85 µM (active). Turning to `Cc1ccc(S(=O)(=O)Nc2ccc(C(=O)Nc3nc(-c4ccccc4)cs3)cc2Cl)cc1`, the Potency is 2.17 µM (active). Next, `Cc1ccc(-c2cc(C(=O)Nc3ccc(S(=O)(=O)Nc4ccncc4)cc3)c3ccccc3n2)cc1C`: 9.68 µM (active); `Cc1ccc(S(=O)(=O)Nc2ccc(Cl)c(C(=O)Nc3nc(-c4ccccc4)cs3)c2)cc1`: 2.43 µM (active). The value for `Cc1ccc(-c2cc(C(=O)Nc3ccncc3)c3ccccc3n2)cc1C` was 13.7 µM (active); that for `Cc1ccc(-c2cc(C(=O)Nc3ccc([N+](=O)[O-])cc3)c3ccccc3n2)cc1C` was 13.7 µM (active); that for `Cc1ccc(-c2cc(C(=O)Nc3cccc(S(N)(=O)=O)c3)c3ccccc3n2)cc1C` was 5.44 µM (active).

Turning to `O=C(Nc1nc(-c2ccccc2)cs1)c1ccncc1NS(=O)(=O)c1ccc(-c2ccccc2)cc1`, the Potency was 1.53 µM (active). As to `O=C(C[C@H]1CC[C@@H](C(=O)Nc2ccc(S(=O)(=O)Nc3nccs3)cc2)C1)c1ccccc1`, the Potency was 19.3 µM (active). The value for `Cc1ccc(S(=O)(=O)Nc2cnccc2C(=O)Nc2cccc3ccccc23)cc1` was 7.69 µM (active); that for `CCCCC1CCC(C(=O)Nc2ccc(S(=O)(=O)Nc3nccs3)cc2)CC1` (configuration not stated) was 4.85 µM (active); that for `Cc1ccc(S(=O)(=O)Nc2cnccc2C(=O)Nc2nc(-c3ccc(C)c(C)c3)cs2)cc1` was 2.73 µM (active).

Turning to `Cc1ccc(-c2cc(C(=O)Nc3ccc(S(C)(=O)=O)cc3)c3ccccc3n2)cc1C`, the Potency was 6.85 µM (active).

Take `Cc1ccc(S(=O)(=O)Nc2ccccc2Nc2nc(-c3ccccc3)cs2)cc1`: the Potency was 3.85 µM (active). The value for `O=S(=O)(Nc1nccs1)c1ccc(Nc2nc(-c3ccc(-c4ccccc4)cc3)cs2)cc1` was 1.93 µM (active).
